According to PubChem BioAssay AID1240 (Sanford-Burnham Center for Chemical Genomics, 2008):
The campaign covered roughly 50,000 compounds. About 800 (1.6%) showed an effect of 50% or more. Shown is part of a subset that was picked to be rich in strong results.

These molecules were tested against Bcl-2-like protein 10 (Homo sapiens) (UniProt Q9HD36) (assay: TR3 peptide-Bcl-B binding displacers, biochemical primary FP assay, phenotype converters (AID 1240;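 also: 0% = Bcl-B with tracer peptide and DMSO and 100% = tracer peptide lacking Bcl-B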)). Settings: GST-Bcl-B / FITC-TR3 peptide fluorescence polarization; stronger effect = higher value; compound at 3.75 mg/L.
Chain of Bcl-2-like protein 10 (Homo sapiens) (Q9HD36 whole entry, looked up): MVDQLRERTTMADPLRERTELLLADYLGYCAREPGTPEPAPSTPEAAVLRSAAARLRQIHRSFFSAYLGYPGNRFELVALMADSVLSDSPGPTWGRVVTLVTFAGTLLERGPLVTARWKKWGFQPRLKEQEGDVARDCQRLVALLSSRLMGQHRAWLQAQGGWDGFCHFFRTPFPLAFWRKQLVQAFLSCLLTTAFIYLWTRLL

SMILES | displacement
O=C1/C(=C/c2ccccc2[N+](=O)[O-])SC(=S)N1Cc1ccco1 | 16.5%
O=C1OC(c2cccs2)=N/C1=C\c1cccc(Cl)c1Cl | 29.5%
CC(=O)NC1=NC(=O)/C(=C\c2ccccc2Cl)S1 | 14%
O=C(Nc1ccccc1F)c1ccc(CSc2ccc(Cl)cc2)cc1 | 6%
COc1cc(/C=C2/SC(=S)N(C)C2=O)ccc1OCc1cccc2ccccc12 | 6.6%
CCOc1ccc(N2C(=O)S/C(=C\c3ccc(OC)cc3)C2=O)cc1 | 13.2%
COc1cccc(C(=O)Nc2ccc(Cl)c(-c3nc4cc(Cl)ccc4o3)c2)c1 | 105%
COC(=O)C1=C(C)N(c2cc(C)cc(C)c2)/C(=C\c2sccc2C)C1=O | 27%
COc1ccc(/C=C2\NC(=S)N(c3ccccc3)C2=O)cc1OC | 41.7%
CCOC(=O)C1=C(C)N=c2s/c(=C\c3ccccc3)c(=O)n2C1c1ccc(Cl)cc1 (stereo not given) | 3.8%
COc1ccc(-c2ccc(/C=C/C(=O)c3ccc(C)cc3)o2)cc1 | 91.1%
COC(=O)c1sccc1NC(=O)c1cc(-c2ccc(OC)cc2OC)nc2ccccc12 | 16.4%
CC(=O)NCCc1c(C)n(Cc2ccccc2)c2ccccc12 | 20.2%
O=C1/C(=C/c2ccc(Cl)cc2Cl)SC(=S)N1C1CCS(=O)(=O)C1 (stereo not given) | 7.1%
Clc1ccccc1C=NN1CCN(Cc2ccccc2Cl)CC1 | -2.4%
CCOc1ccc(N2C(=O)S/C(=C\c3ccc(C)cc3)C2=O)cc1 | -5.8%
O=C1OC(c2ccc(F)cc2)=N/C1=C\c1ccc(Cl)cc1 | 4.3%
CCN(CC)CCCCOc1ccc(Cl)cc1C | -7.4%
CCCNc1nc(OCC(F)(F)F)nc(OCC(F)(F)F)n1 | 12.4%
C=C(C)COc1ccccc1/C=C1\N=C(c2cccs2)OC1=O | 0.7%
COc1cc(OC)cc(C(=O)Nc2cccc(-c3nc4ncccc4o3)c2C)c1 | 5.6%
COc1ccc([N+](=O)[O-])cc1-c1ccc(/C=C2\C(=O)NC(=O)N(c3cc(C)cc(C)c3)C2=O)o1 | 92.6%
CSc1ccc(-c2ncnn2-c2cccc(Cl)c2)cc1 | -4.7%
COc1ccc(S(=O)(=O)N2CCN(C3CC4CCC3C4)CC2)cc1 (stereo not given) | -1.9%
COc1ccc(C(=O)NNC(=O)c2cccc(C)c2O)cc1OC | -1.1%
O=C(O)CCCN1C(=O)/C(=C\c2cccc(O)c2)SC1=S | 0.6%
O=C(Nc1sc2c(c1C(=O)N1CCCCC1)CCCCC2)c1ccc([N+](=O)[O-])cc1 | -2.1%

SMILES | displacement
C=CCc1cccc2cc(C(=O)Nc3ccc(NC(C)=O)cc3)c(=O)oc12 | -13.3%
Cc1ccc(/C=C2\SC(=S)N(CCc3ccccc3)C2=O)cc1 | 17%
Cc1ccc(OCC(=O)Nc2cc(Cl)cc(Cl)c2)cc1 | 12.4%
O=C(NCCNc1ccc(Cl)cc1[N+](=O)[O-])c1ccccc1F | -0.6%
COC(=O)c1cc(C(=O)Nc2ncccc2C)cc([N+](=O)[O-])c1 | 55.2%
COc1ccc(-c2cc(C(F)(F)F)n3ncc(C(=O)N4CCOCC4)c3n2)cc1OC | 5.2%
O=C(Nc1ccc2c(c1)Cc1ccccc1-2)c1cc2ccccc2o1 | 134%
COc1ccc(C2=N/C(=C/c3ccccc3F)C(=O)N2c2ccccc2)cc1 | 125%
COc1cccc(-c2nnc(NC(=O)/C=C/c3ccccc3)s2)c1 | 51.4%
COc1cc(/C=c2\sc3nc4ccccc4n3c2=O)cc(I)c1OCCOc1cccc(C)c1 | 10.9%
Cc1ccc(COc2c(Br)cc(/C=C(\C#N)c3nn(-c4ccccc4)c(N)c3C#N)cc2Br)cc1 | 11.2%
Cc1ccc(N(CC(=O)NCCc2ccccc2)S(C)(=O)=O)cc1Cl | 19.2%
CN(C)c1ccc(NC(=O)c2ccc(Br)cc2)cc1 | 48.8%
CCO/C=C1\C(=O)N(CC)c2ccccc21 | 19.1%
N#C/C(=C\c1ccc(-c2ccc(Cl)c(Cl)c2)o1)c1ccccc1 | 135%
Cc1nc(C)c(/C(O)=C/c2nc3ccccc3[nH]c2=O)s1 | 61.6%
N#CC(C#N)=C/C(=C/C(C#N)C#N)c1ccccc1 | 109%
O=C(c1ccccc1)c1ccc(N=Cc2ccc([N+](=O)[O-])s2)cc1 | 8.8%
CC1CCc2c(sc(NC(=O)/C=C/c3ccccc3)c2C(N)=O)C1 (stereo not given) | 10.5%
OC(COCc1ccc2c(c1)OCO2)CN1CCC(Cc2ccccc2)CC1 (stereo not given) | 0.1%
O=C(/C=C/c1ccc(-c2ccc([N+](=O)[O-])cc2)o1)c1cc2ccccc2o1 | 190%
Cc1ccc(S(=O)(=O)Nc2ccc(S(=O)(=O)N3CCCCC3)cc2)cc1[N+](=O)[O-] | -4%
O=C(Nc1ccccc1)c1ccccc1N=Cc1ccc(Cl)c([N+](=O)[O-])c1 | 6.6%
O=C(C1CCCC1)N1CCN(c2ccc(F)cc2)CC1 | -0.9%
CCOC(=O)N1CCN(S(=O)(=O)c2ccc(C)cc2)C1 | 10.6%
CC1(C)Cc2ccccc2-c2nnc(-c3cccs3)n21 | -8.6%
COc1ccc(-c2cc(CC(=O)c3ccccc3)cc(-c3ccc(OC)cc3)n2)cc1 | 7.7%

SMILES | displacement
O=C(NC(=S)Nc1ccc(-c2nc3ccccc3o2)cc1)c1ccco1 | 11.6%
COc1cccc(C2C(C(=O)Nc3ccccc3)=C(C)N=c3s/c(=C\c4cccs4)c(=O)n32)c1 (stereo not given) | 79.1%
O=C1S/C(=C\c2ccc(Br)cc2)C(=O)N1c1ccc(Cl)cc1 | -3.3%
C=CCN1C(=O)/C(=C\c2ccc(-c3ccc(F)cc3)o2)C(=O)NC1=S | -3.3%
CC(=O)NC1=NC(=O)/C(=C\c2ccc(C)o2)S1 | 96%
O=[N+]([O-])c1ccc(/C=N/c2nc3c(s2)CCCC3)cc1 | 6.6%
CCCCOc1ccc(C=O)cc1OCC | -7.3%
CCN1C(=O)/C(=C\c2ccc(OCc3ccccc3Cl)cc2)SC1=S | 15.9%
CC(=O)NC1=NC(=O)/C(=C\c2ccc(N(C)C)c(Br)c2)S1 | -39.2%
Cc1cc(/C=C2/NC(=S)NC2=O)c(-c2ccccc2)n1-c1ccccc1 | -14.7%
O=C(CCc1ccccc1)Nc1ccc(Br)cc1 | 9.1%
CSc1nc(-c2ccccc2)nc2[nH]ccc(=O)c12 | 110%
Cc1cc([N+](=O)[O-])ccc1-c1ccc(C(=O)Nc2ccc3oc(-c4ccccc4)nc3c2)o1 | 116%
O=C(Cn1cc(/C=C2/C(=O)NC(=O)N(c3ccccc3F)C2=O)c2ccccc21)Nc1ccccc1 | 51.1%
CCOc1ccc(/C=C2\SC(=S)N(c3ccc(OC)cc3)C2=O)cc1OC | 114%
CCc1ccc(/C=C(/C#N)c2nc3ccc(C)cc3[nH]2)cc1 | 3.2%
CC(=O)Oc1ccccc1/C=C1\C=C(c2ccc(C)cc2)OC1=O | -0.2%
Cc1ccccc1N1C(=O)NC(=O)/C(=C/c2cn(CC(=O)Nc3ccccc3)c3ccccc23)C1=O | 53.6%
c1ccc(CCSc2nc3ccccc3[nH]2)cc1 | 6.2%
O=C1OC(c2ccc(Br)cc2)=C/C1=C\C=C\c1ccccc1 | -8.3%
CCOc1cc(OCC)cc(C(=O)Nc2ccc(-c3nc4ccc(C)cc4o3)cc2)c1 | -16.6%
O=C(c1ccco1)N(C(=O)c1ccco1)c1cc(C(F)(F)F)ccc1Cl | -3.3%
NC(=O)SCC(=O)Nc1ccccc1O | 4.9%
O=C1c2ccccc2C(=O)c2c1c(Cl)c(Cl)c(Cl)c2N1CCCC1 | 8%
CCN(CC)c1ccc(/C=C2\SC(=S)N(CCc3ccccc3)C2=O)cc1 | 86%
COc1cc(/C=C2\SC(=S)N(CC(=O)O)C2=O)cc(OC)c1OC | -4%
CC1=C(C(=O)Nc2ccc(C)cc2)C(c2ccc([N+](=O)[O-])cc2)NC(=O)N1 (stereo not given) | -3.6%

SMILES | displacement
COc1ccc(Cl)cc1C(=O)N(Cc1ccccc1)C(C)C | 11.9%
O=C1CC(N2CCN(Cc3ccccc3)CC2)C(=O)N1c1ccc(Cl)c(Cl)c1 (stereo not given) | 1.7%
Cc1onc(-c2c(F)cccc2Cl)c1C(=O)NCc1ccc(Cl)cc1 | -6.9%
COc1ccc(/C=C2\C=C(c3ccc(C)cc3)OC2=O)cc1C | 10.4%
O=C(CCCN1C(=O)c2ccccc2C1=O)Nc1cccnc1 | 20.6%
O=C(Nc1ccc(Cl)c(Cl)c1)c1cc2ccccc2o1 | 2.9%
COCCNC(=O)Cc1ccc(Br)cc1 | 13.1%
CCOC(=O)C1=C(O)/C(=C/c2ccc(O)cc2)SC1=Nc1ccc(Cl)cc1 | 104%
COc1cc(/C=C2/SC(=S)N(CC(=O)N3CCOCC3)C2=O)cc(OC)c1OC | 13.2%
O=C1/C(=C\c2ccc3c(c2)OCO3)SC(=S)N1CCc1ccccc1 | -2.3%
CCC(Oc1ccccc1)C(=O)NC(C)c1ccccc1 (stereo not given) | -18.9%
OCCCc1nc2ccccc2n1Cc1ccccc1 | 2.4%
COc1cc(OC)c([N+](=O)[O-])cc1/C=C1/C(=O)NC(=O)N(c2ccc(Br)cc2)C1=O | 8.8%
COc1ccc(-n2nc3cc(C)c(NC(=O)c4cc5ccccc5o4)cc3n2)cc1 | 2.4%
O=C(/C=C/c1ccc(-c2ccc(Cl)cc2Cl)o1)c1ccco1 | 3.4%
COc1ccc(-c2noc(-c3ccc(C)c([N+](=O)[O-])c3)n2)cc1 | -0.4%
CN1C(=O)C(=Cc2ccc(-c3ccc(Cl)c(C(=O)O)c3)o2)C(=O)N(C)C1=O | 14.5%
Cc1cccn2c(=O)c(/C=N/NC(=O)c3ccccc3O)c(N3CCCCC3)nc12 | 130%
COc1cc2c(cc1NS(=O)(=O)c1ccc([N+](=O)[O-])cc1)oc1ccccc12 | -2.9%
CCN1C(=O)/C(=C\c2ccc(F)cc2)C(C(=O)OC)=C1C | 34.2%
CC(=O)N(c1ccccc1)c1nnc(C)s1 | -0.3%
COc1ccc(CN(C)C(=O)c2cccc(C(=O)N(C)Cc3ccc(OC)cc3)c2)cc1 | 10.7%
O=C(O)CCCCCN1C(=O)C(O)=C(C(=O)/C=C/c2ccccc2)C1c1ccc([N+](=O)[O-])cc1 (stereo not given) | -4.6%
CC(=O)NC1=NC(=O)/C(=C/c2cc(C)n(-c3ccc(C(=O)O)cc3)c2C)S1 | -89.7%
